Hits are enriched below; roughly 0.2% of the tested compounds scored in any of these assays.
Bcl-XL Bim block: inhibitors of Bim-Bcl-XL binding, primary screen, biochemical, multiplexed, bead flow cytometry, human Bcl-XL; Bim peptide-Bcl-XL binding, fluorescence; inhibition, % at 10 µM; 190,000 compounds, 0.04% hits; AID 1007, 2008
Bcl-2 Bim block: inhibitors of Bim-Bcl-2 binding, primary screen, biochemical, multiplexed, human Bcl-2 family. inhibition, % at 10 µM. AID 950, 2007. 190,000 compounds, 0.06% hits. Bead-based flow cytometry, Bim peptide-Bcl-2 binding. Apoptosis regulator Bcl-2 (Homo sapiens), P10415; in the data active = inhibition above about 40%
Bim-Bfl-1: inhibitors of Bim binding to Bfl-1, primary screen, biochemical, multiplexed, bead-based flow cytometry. Bim-Bfl-1 binding inhibition. inhibition, % at 10 µM. Bcl-2-related protein A1 (Homo sapiens), Q16548. 190,000 compounds, 0.12% hits. AID 1008, 2008
Bcl-B Bim block: inhibitors of Bim-Bcl-B binding, primary screen, biochemical, multiplexed, human Bcl-2 family; 190,000 compounds, 0.073% hits; bead-based flow cytometry, Bim peptide-Bcl-B binding; AID 951, 2007; Bcl-2-like protein 10 (Homo sapiens), Q9HD36; inhibition, % at 10 µM
Target sequence (Q9HD36 whole entry, looked up): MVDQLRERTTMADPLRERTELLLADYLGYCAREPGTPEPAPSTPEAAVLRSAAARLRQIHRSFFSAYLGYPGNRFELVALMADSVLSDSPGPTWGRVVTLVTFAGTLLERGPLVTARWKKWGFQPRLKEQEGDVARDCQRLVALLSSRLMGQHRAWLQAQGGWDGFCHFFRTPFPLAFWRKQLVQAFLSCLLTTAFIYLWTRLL
Bim-Bcl-W: inhibitors of Bim binding to Bcl-W, primary screen, biochemical, multiplexed, bead-based flow cytometry. AID 952, 2007. 190,000 compounds, 0.02% hits. Bcl-2-like protein 2 (Homo sapiens), Q92843. Bim peptide-Bcl-W binding. inhibition, % at 10 µM;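 also: higher means less fluorescent Bim peptide bound to Bcl-W beads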
Target sequence (Q92843 whole entry, looked up): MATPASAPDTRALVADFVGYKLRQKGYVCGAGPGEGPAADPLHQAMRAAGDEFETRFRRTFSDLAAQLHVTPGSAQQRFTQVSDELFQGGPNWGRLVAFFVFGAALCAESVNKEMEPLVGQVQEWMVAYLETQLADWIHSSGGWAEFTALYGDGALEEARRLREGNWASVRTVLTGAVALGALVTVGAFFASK
Of the large screens only hits and unclear results are named; the others gave an inactive call. Rule as the data show it, unless noted: active = inhibition above about 40%.

CNC(=S)N(Cc1cccs1)Cc1cc2ccc(OC)cc2[nH]c1=O	Bim-Bfl-1 47
CN(C)c1ccc(NC2=C(Cl)C(=O)c3ccccc3C2=O)cc1	Bim-Bfl-1 71, Bim-Bcl-W 48
O=C(c1ccc2nc(N3CCCCC3)sc2c1)N1CCN(Cc2ccc3c(c2)OCO3)CC1	none
COc1c(F)c(F)c(C(=O)Nc2ccccc2N2CCN(C(=O)C(C)C)CC2)c(F)c1F	Bcl-2 Bim block 83 (no result: Bim-Bfl-1, Bcl-B Bim block)
Cc1ccc(NC(=O)NCc2ccccn2)cc1	none
Cc1cc(N)ccc1-n1c(C)ccc1C	none
CCC(Sc1nc2cc(OC)c(OC)cc2c(=O)n1CCc1ccc(S(N)(=O)=O)cc1)C(=O)NCCOC (stereo unspecified)	none
c1ccc(-c2noc(CC3CCCCC3)n2)nc1	none
CC(=O)c1ccc(-n2nncc2C(C)(C)C)cc1	none
CCN1/C(=C/c2ccc3cc(C)cc(C)c3[n+]2CC)Sc2cc(C)ccc21	Bim-Bfl-1 45
CCOC(=O)C1(C/C(C)=N/NC(N)=O)CC(C)(C)OC1=O (stereo unspecified)	none
Cc1ccccc1-n1c(SCc2cccc(F)c2)nc2[nH]ncc2c1=O	Bim-Bfl-1 44
O=C(NCCCNC(=O)c1cncc(O)c1)c1cncc(O)c1	none
COc1cccc(NC(=O)CSc2nncn2N)c1	Bim-Bfl-1 41
O=C(COc1ccccc1)N1CCN(S(=O)(=O)c2cccc([N+](=O)[O-])c2)CC1	none
Cc1nc2ncccn2c1-c1csc(Nc2ccccc2)n1	Bcl-XL Bim block 44
COc1ccc(N2C(=O)CC(N(Cc3ccco3)C(=O)CCC(=O)O)C2=O)cc1 (stereo unspecified)	none
Cc1nonc1NC(=O)CSc1nnc(-c2ccoc2C)n1C	Bcl-XL Bim block 43, Bim-Bfl-1 44
CCOc1cc2c(C#N)c(N3CCNCC3)nc(N)c2c(N)n1	Bcl-B Bim block 53
O=C(OCC(=O)c1ccc[nH]1)c1ccccc1	Bcl-2 Bim block 79, Bim-Bfl-1 52, Bcl-B Bim block 74
Cc1ccc2c(c1)N(CC(=O)OCC(=O)NCc1ccccc1)C(=O)CO2	none
CCOC(=O)C1(CC/C(C)=N\NC(N)=O)CC(C)(C)OC1=O (stereo unspecified)	Bim-Bfl-1 44
CCN1/C(=C\c2ccc3cc(C)ccc3[n+]2CC)Sc2cc(C)c(C)cc21	none
COC(=O)c1cc(OC)c(OC)cc1NC(=S)N1CCN(c2ccccn2)CC1	none
CSc1n[nH]c2nc3c(c(=O)n12)C1(CCCC1)Cc1ccccc1-3	Bcl-XL Bim block 40, Bim-Bfl-1 44
Cc1ccc(S(=O)(=O)/N=C2/C=C(Sc3ncn[nH]3)C(=O)c3ccccc32)cc1	Bim-Bfl-1 62
Cc1ccc(C)c(-n2c(SCC(=O)Nc3nonc3C)nnc2-c2ccoc2C)c1	none
Cc1ccc(C)c(NC(=O)C(=O)NCc2ccccn2)c1	Bcl-XL Bim block 46, Bim-Bfl-1 49
CCCC1=[N+](CC)CCn2c(C)ccc21	none
COc1ccc(OC)c(CNC(=O)c2coc(=O)c3ccccc23)c1	none
Cc1cc(N)ccc1N1CCCC1	Bcl-XL Bim block 64, Bcl-2 Bim block 66, Bim-Bfl-1 73, Bcl-B Bim block 87, Bim-Bcl-W 75
Cc1ccc(S(=O)(=O)/N=C2/C=C(Sc3ncn[nH]3)C(=O)c3ccccc32)c(C)c1	Bim-Bfl-1 69
O=[N+]([O-])c1ccc(Nc2ccccc2F)nc1	none
COc1cc(C2Nc3cccc4cccc(c34)N2)cc(OC)c1O	Bim-Bfl-1 57, Bim-Bcl-W 42
CNC(=O)/C(C#N)=C/c1ccc(-c2ccccc2[N+](=O)[O-])o1	none
CSc1nc2sc3c(c2c(=O)[nH]1)CCC3	none
O=C(NCCO)c1ccc2nc(-c3ccco3)c(-c3ccco3)nc2c1	Bim-Bfl-1 54
COc1ccc(Nc2nc(-c3c(C)nc4ncccn34)cs2)cc1	none
Cc1cc(C)c(NC(=S)N(CCCN2CCOCC2)Cc2cccnc2)c(C)c1	none
Cc1ccc(C)c(NC(NC(=O)c2ccccn2)C(Cl)(Cl)Cl)c1 (stereo unspecified)	none
Cc1ccc(OCc2cn3cccnc3n2)cc1	Bcl-B Bim block 58

Screening data (PubChem)
